Screens as filed in PubChem BioAssay.
SUMO Mot1 rescue = yeast Mot1-301 growth rescue at high temperature, primary screen, SUMOylation pathway inhibitor project, S. cerevisiae, ATP luminescence, 38.5C. S. cerevisiae Mot1-301 growth rescue; percent above DMSO median, 100 means doubled. growth rescue, % at 18.8 µM. 320,000 compounds, 1% hits. AID 2716, 2010;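 active means every valid replicate shows activation above 250% relative to neutral control wells; inactive means the rest, any valid replicate at or below 250%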;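 further: OY570 slx delta 5 strain wells were the positive control but not used for scaling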
Efflux pump inh = inhibitors of Candida efflux pumps in yeast, primary screen, S. cerevisiae, Nile Red, multiplex; 330,000 compounds, 0.44% hits; AID 485275, 2010; S. cerevisiae Candida pump triplex; inhibition, % at 10 µM;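 active means plate passing quality check with inhibition over a set limit, or well fluorescence over plate mean plus 4 SD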;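 further: Nile Red retained in pooled yeast measured as flow cytometry median fluorescence; 0% = buffer negative control and 100% = Enniatin B positive control; higher means more Nile Red kept so more efflux inhibition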
VLA-4 inh = inhibition in human VLA-4 binding assay, primary screen, VLA-4 allosteric modulator project, MLPCN library, flow cytometry, VLA-4 expressing cells | Integrin alpha-4 (Homo sapiens), P13612 | inhibition, % (about 7 µM as worked out from the volumes in the protocol) | 330,000 compounds, 0.2% hits | AID 2557, 2010 | ligand binding flow cytometry; in the data active means inhibition above about 50%
Target sequence (P13612 whole entry, looked up): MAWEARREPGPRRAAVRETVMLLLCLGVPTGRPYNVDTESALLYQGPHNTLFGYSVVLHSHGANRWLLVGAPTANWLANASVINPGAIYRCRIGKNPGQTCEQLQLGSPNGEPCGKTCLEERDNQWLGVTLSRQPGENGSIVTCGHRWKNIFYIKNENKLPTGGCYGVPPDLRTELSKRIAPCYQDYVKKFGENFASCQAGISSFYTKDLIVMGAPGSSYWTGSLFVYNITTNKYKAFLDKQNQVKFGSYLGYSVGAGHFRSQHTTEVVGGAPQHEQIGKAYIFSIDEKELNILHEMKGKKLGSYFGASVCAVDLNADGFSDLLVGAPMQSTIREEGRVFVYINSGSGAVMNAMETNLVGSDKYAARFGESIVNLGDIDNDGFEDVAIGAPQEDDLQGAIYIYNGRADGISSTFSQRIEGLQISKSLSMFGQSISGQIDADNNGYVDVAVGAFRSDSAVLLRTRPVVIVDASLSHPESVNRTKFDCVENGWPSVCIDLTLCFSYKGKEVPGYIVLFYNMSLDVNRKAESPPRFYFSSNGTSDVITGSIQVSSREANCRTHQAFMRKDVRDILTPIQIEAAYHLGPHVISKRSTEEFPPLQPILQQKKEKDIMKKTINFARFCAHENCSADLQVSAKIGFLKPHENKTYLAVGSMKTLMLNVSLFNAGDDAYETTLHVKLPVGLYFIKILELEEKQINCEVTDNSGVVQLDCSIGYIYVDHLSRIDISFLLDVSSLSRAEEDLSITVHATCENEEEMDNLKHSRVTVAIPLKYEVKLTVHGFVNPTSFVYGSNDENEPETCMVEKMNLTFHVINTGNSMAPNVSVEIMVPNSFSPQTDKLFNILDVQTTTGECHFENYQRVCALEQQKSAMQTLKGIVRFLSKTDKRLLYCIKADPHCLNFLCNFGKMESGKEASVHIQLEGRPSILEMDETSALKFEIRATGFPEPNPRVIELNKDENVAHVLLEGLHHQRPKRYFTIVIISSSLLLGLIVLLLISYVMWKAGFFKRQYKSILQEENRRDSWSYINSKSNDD
AHR activator = AHR activators, primary screen, cell-based, luminescence, luciferase reporter, human; AHR-responsive luciferase reporter cells; activation, % at 5 µM; 320,000 compounds, 2.5% hits; in the data active means activation above about 47%;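 further: 0% = vehicle wells and 100% = reference agonist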
A1 inh = caspase 3/7 activation in MEF A1-2A-BIM cells, primary screen, A1 inhibitor project, cell-based, luminescence, HTS; 330,000 compounds, 0.066% hits; caspase activation, % (concentration not given with the values); Caspase-Glo 3/7 luminescence, 3 h; percent of clofoctol response, vehicle zero;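 active means over half of replicate activation scores above 10%, or exactly half above 10 with the replicate mean above 10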
ALR H2O2 inh = inhibitors of human ALR sulfhydryl oxidase, primary screen, biochemical, H2O2 detection, HRP-luminol luminescence, single point; 290,000 compounds, 3.8% hits; purified ALR, DTT oxidation; inhibition, % (concentration not given with the values);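 active means mean replicate inhibition above about 79%, with every replicate also reaching it, limit read from the data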
* marks the source's active call; other numbers are inactive results; x = not tested or not shown; + = active, no number. Sampled rows, rich in hits. Any-hit rate of the full collection: about 7.2%.

SMILES	SUMO Mot1 rescue	Efflux pump inh	VLA-4 inh	AHR activator	A1 inh	ALR H2O2 inh
CS(=O)(=O)c1ccc2nc(NC(=O)CN3CCC(Cc4ccccc4)CC3)sc2c1	293.8*	0.0	7.3	-0.6	-0.7	6.4
O=C(Nc1ccccc1C(=O)O)c1cccc(NC(=O)c2ccc(Br)o2)c1	12.2	-0.2	-8.7	2.6	-0.1	32.5
CCN(Cc1ccc2c(c1)OCCO2)C(=O)CN1C(=O)NC2(CCc3ccccc32)C1=O (stereo not given)	3.1	0.0	14.7	0.6	1.3	18.2
O=C(NCc1ccco1)c1ccc(N2CCCCC2)c([N+](=O)[O-])c1	812.1*	-11.7	21.2	-2.6	0.9	-0.2
O=C(COC(=O)c1ccc([N+](=O)[O-])o1)Nc1ccc(Br)cc1F	336.7*	0.1	-9.6	0.9	0.8	-18.4
CCc1c(C(=O)NNC(=S)NCCc2ccccc2)csc1C	-19.4	0.0	-7.7	-0.3	0.1	0.3
COC(=O)n1c(=S)oc2cc(Cl)ccc21	-7.1	-0.1	-5.0	0.0	0.2	96.2*
O=C(O)CN1C(=O)/C(=C\c2cccc(OC(=O)c3ccco3)c2)SC1=S	416.8*	0.3	-0.2	0.2	-1.0	21.1
CCN(CCCNC(=O)c1c(C)cc(=O)oc1C)c1cccc(C)c1	-28.4	0.0	7.6	-1.4	0.1	100.2*
Cc1ccc(C(=O)N/C(=C/c2ccco2)C(=O)N2CCCCCC2)cc1	151.9	0.1	4.3	-1.1	-0.1	6.8
CCCCOc1ccc(CN(CCO)CCO)cc1[N+](=O)[O-]	243.1	-0.1	11.4	0.5	0.4	-20.5
CC(=S)c1c(C)cc2cc(C)ccn12	6.2	0.1	7.6	1.0	0.3	-39.3
COc1ccccc1OCCN1CSC(=S)N(C)C1	+	-0.1	15.5	23.0	0.0	x
O=C(N/N=C/c1cc(Br)cc(Br)c1O)c1cccc(N2CCCC2=O)c1	-14.1	-0.1	8.9	4.8	-0.2	-9.3
COC(=O)c1ccccc1NC1=C/C(=N\S(=O)(=O)c2ccc(C(=O)O)cc2)c2ccccc2C1=O	-16.9	0.1	4.3	61.9*	0.7	x
CCOC(=O)c1c(C)[nH]c(O)c1C=Nc1ccc(Cl)cc1	10.4	-0.1	2.0	76.9*	0.9	6.2
CCOC(=O)C1CCN(C(=O)c2c(-c3ccccc3)noc2C)CC1	765.3*	0.1	21.2	-2.1	-0.1	-6.2
CCCCNc1nc2cccnc2s1	-1.3	0.0	-0.1	0.0	-0.8	-3.2
Cc1ccc(-c2cc(N)n(Cc3ccc(Cl)cc3)n2)cc1	16.0	-0.1	3.1	55.8*	0.2	x
S=C(NC1CCCCC1)N(CCc1ccccc1)CCc1ccccc1	21.4	0.1	4.2	2.9	0.3	1.8
COc1cc(SC)ccc1C(=O)NCCNC(=O)c1nonc1N	-21.1	0.0	4.7	7.4	-0.1	-3.3
C=CCc1c(OC(C)=O)c2ccccc2n(C)c1=O	-3.5	0.4	8.8	0.1	-0.2	4.6
Cc1cccc(NC(=O)NNC(=O)c2sccc2-n2cccc2)c1	174.3	0.1	0.0	52.8*	0.4	4.9
COC(=O)c1cc(C)nc(Sc2ccccc2N)n1	10.2	-0.1	-1.3	5.0	0.2	16.2
CC(NS(C)(=O)=O)C(c1cccs1)N1CCN(C)CC1 (stereo not given)	-13.5	0.0	-0.8	4.0	0.2	-9.9
COc1ccc(Nc2nc(N)c(C(=O)c3ccc(OC)cc3)s2)cc1	28.3	-0.4	-14.6	1.4	-0.3	-3.3
c1cncc(Nc2nc(-c3cccs3)cs2)c1	65.9	-0.1	-4.8	58.1*	-0.9	95.9*
COc1cccc(C2Nc3ccccc3NC3=C2C(=O)CC(C)(C)C3)c1 (stereo not given)	8.6	-0.1	8.6	-0.6	0.7	98.2*
CCN(Cc1nc2ccccc2n1C)c1ccccc1	-6.1	0.0	6.9	26.3	0.4	98.5*
CC(C)NC(=O)/C(C#N)=C/c1ccc(N(C)C)o1	-3.2	-0.1	-6.6	-3.5	-0.3	98.4*
